Source: PubChem
Gli-Sufu block: antagonists of Gli-Sufu signaling. AID 588413. Sufu-KO-LIGHT fibroblasts, Gli luciferase reporter luminescence. inhibition, % at 5 µM. hit rate 0.74% among 340,000;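 active = inhibition above about 55%, limit read from the data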;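 note: 0% = DMSO-treated cells and 100% = wells with medium but no cells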
Shn3 3UTR inh: reduces Shn3 3'UTR luciferase signal in osteoblasts. hit rate 0.52% among 360,000. AID 588674. inhibition, % at 12.5 µM. Clone20 osteoblast Shn3 3'UTR firefly luciferase, 24 h;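 active = mean inhibition of at least 75% with every replicate also reaching 75%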;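 note: 0% = median of neutral control wells and 100% = pilot-screen positive control compound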
CSC inhib: blocks cancer stem cells; inhibition, % at 7.5 µM; cancer stem cell-like cells viability, luminescence; AID 2717; hit rate 1.1% among 300,000; in the data active = inhibition above about 75%; tested in HMLE shEcad cells
PAX8 reporter: lowers PAX8-driven luciferase in RMG-I cells; inhibition, % at 12.6 µM; RMG-I TPO-luciferase reporter, SteadyGlo, 24 h; hit rate 1.2% among 360,000;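 active = mean replicate inhibition at least 60% with every replicate also reaching 60%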;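 note: luciferase light reporting Pax8 driven TPO promoter activity; plate controls were median of neutral control wells for no effect and mitoxantrone controls for full effect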
Mdm2 MdmX PPI: inhibitors of human Mdm2/MdmX interaction; SaOS-2 split-luciferase Mdm2/MdmX complementation, luminescence; O15151+Q00987; hit rate 3% among 330,000; inhibition, % at 8 µM;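 active = inhibition of at least 50% at 8 µM in the primary screen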
Target sequence (O15151 whole entry, looked up): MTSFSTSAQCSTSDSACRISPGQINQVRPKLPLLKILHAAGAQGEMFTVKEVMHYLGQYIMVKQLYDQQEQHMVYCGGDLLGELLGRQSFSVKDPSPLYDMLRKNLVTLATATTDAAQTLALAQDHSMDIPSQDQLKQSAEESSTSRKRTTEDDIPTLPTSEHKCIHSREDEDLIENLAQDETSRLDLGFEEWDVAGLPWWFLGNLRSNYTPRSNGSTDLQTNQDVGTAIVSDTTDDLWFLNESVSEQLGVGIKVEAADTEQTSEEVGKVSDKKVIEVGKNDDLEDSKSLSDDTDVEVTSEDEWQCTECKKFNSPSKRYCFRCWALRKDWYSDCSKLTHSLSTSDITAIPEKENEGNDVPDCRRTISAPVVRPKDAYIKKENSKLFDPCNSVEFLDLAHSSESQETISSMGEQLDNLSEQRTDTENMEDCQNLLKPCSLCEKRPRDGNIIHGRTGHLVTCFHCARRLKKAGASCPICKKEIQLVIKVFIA
Target sequence (Q00987 whole entry, looked up): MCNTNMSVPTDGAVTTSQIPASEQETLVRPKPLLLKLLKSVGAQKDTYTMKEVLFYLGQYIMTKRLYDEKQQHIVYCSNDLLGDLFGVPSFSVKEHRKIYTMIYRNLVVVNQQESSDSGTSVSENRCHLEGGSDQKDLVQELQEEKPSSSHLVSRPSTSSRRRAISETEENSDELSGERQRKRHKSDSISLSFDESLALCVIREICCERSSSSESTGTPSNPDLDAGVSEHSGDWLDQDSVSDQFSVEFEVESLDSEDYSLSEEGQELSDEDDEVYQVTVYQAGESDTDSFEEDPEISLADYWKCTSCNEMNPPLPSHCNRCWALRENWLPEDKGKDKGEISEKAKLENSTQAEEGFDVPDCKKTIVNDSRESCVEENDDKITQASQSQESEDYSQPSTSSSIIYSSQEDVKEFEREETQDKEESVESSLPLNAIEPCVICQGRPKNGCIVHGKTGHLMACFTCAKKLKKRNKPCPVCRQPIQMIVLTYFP
Beta cell apopt: blocks beta cell apoptosis. INS-1E cytokine-induced death, ATP luminescence, 48 h; percent of positive-control rescue, neutral wells zero. protection from apoptosis, % (concentration not given with the values). hit rate 0.8% among 300,000;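 active = Every replicate reaches about 75%, or at least half do and their mean reaches it too, limit read from the data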;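 note: 0% = cytokine-treated negative control wells and 100% = positive control rescue; higher means more ATP so stronger rescue from cytokine killing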
Numbers without * were called inactive; · = no result given. Sampled rows, rich in hits. Any-hit rate of the full collection: about 4%.

SMILES	Gli-Sufu block	Shn3 3UTR inh	CSC inhib	PAX8 reporter	Mdm2 MdmX PPI	Beta cell apopt
c1ccc(-c2ccc3[nH]ccc3c2)cc1	-34	-50	-4	-206	-26	-5
COc1ccc(CNC(=O)c2cc3c(C)nc4ccccc4c3o2)c(OC)c1	57*	90*	15	·	32	71
CCSc1ncc(Cl)c(C(=O)Nc2ccc(S(N)(=O)=O)cc2)n1	4	25	13	70*	-3	3
CC(=NNC(=S)N1CCCC1)c1ccccn1	·	82	·	50	·	·
O=C1C=C(NCCN2CCOCC2)C(=O)c2cnccc21	·	·	-14	·	·	98*
C[C@@H]1CN([C@H](C)CO)C(=O)c2cc(N(C)C)ccc2O[C@@H](C)CCCCO[C@H]1CN(C)C(=O)Nc1cccc2ccccc12	·	·	·	52	·	·
CC(=O)N1[C@@H]2c3cccc(=O)n3C[C@H]1[C@H](CO)[C@H]2C(=O)N[C@H](C)c1ccccc1	·	·	·	-13	·	·
CCn1c(=O)c(C(=O)Nc2nc3ccccc3[nH]2)c(O)c2ccccc21	-18	82	67	·	18	118*
C[C@H](CO)N1C[C@H](C)[C@@H](CN(C)S(=O)(=O)c2cn(C)cn2)Oc2c(cccc2N(C)C)C1=O	·	·	·	-7	·	·
O=C(Sc1ccc(Cl)cc1)c1cccc(Cn2cc(C(F)(F)F)ccc2=O)c1	-1	-18	11	-6	4	-18
c1cc2cc(-c3c(-c4ccc5c(c4)OCO5)noc3-c3ccsc3)ccc2[nH]1	3	-45	121*	-157	-1	15
C[C@H]1CCCCO[C@H](CN(C)S(=O)(=O)c2ccc(Cl)cc2)[C@@H](C)CN([C@@H](C)CO)C(=O)c2cc(NS(=O)(=O)c3ccccc3)ccc2O1	·	·	·	74*	·	·
CCCC#Cc1ccc([C@H]2[C@@H](CO)N3C(=O)CN(C(=O)NC4CCCC4)C[C@H]23)cc1	·	·	·	3	·	·
C[C@H]1CN([C@@H](C)CO)S(=O)(=O)c2ccc(C#CCN(C)C)cc2O[C@@H]1CN(C)Cc1ccncc1	·	·	·	6	·	·
C[C@H](CO)N1C[C@H](C)[C@H](CN(C)CC2CCCCC2)Oc2ccc(NS(C)(=O)=O)cc2C1=O	·	·	·	-13	·	·
N/C(Cc1cccc2ccccc12)=N\OC(=O)c1ccccc1F	-11	-7	-7	-43	7	-2
CC1(C)Cc2ccccc2C(Nn2cnnc2)=N1	8	0	-3	·	-22	-3
OCCn1cnc2c(SCc3ccccc3)ncnc21	-15	21	·	-38	·	·
COc1ccccc1S(=O)(=O)N(C)C[C@H]1OCc2ccccc2-c2c(n(C)c3ccccc23)C(=O)N([C@H](C)CO)C[C@@H]1C	·	·	·	62*	·	·
O=C(N/N=C/c1cc([N+](=O)[O-])ccc1O)c1cccc2cc[nH]c12	8	47	88*	14	48	100*
COc1ccc2c3c([nH]c2c1)[C@H](CO)N(Cc1ccc(Cl)cc1)CC31CN(Cc2nccs2)C1	·	·	·	-3	·	·
Oc1ccc(-c2n[nH]c(C(F)(F)F)c2-c2ccccc2)c(O)c1	70*	87*	-15	7	8	105*
CCCC(=O)Nc1ccc2c(c1)C(=O)N(C)[C@@H]1CC[C@@H](CC(=O)NCCN3CCCCC3)O[C@H]1CO2	·	·	·	2	·	·
CC(C)NC(=O)Nc1ccc2c(c1)C(=O)N([C@@H](C)CO)C[C@H](C)[C@H](CN(C)C(=O)C1CCCCC1)OCCCC[C@@H](C)O2	·	·	·	-5	·	·
Cc1ccc(C)c(S(=O)(=O)Nc2ccc(-n3cnnn3)cc2)c1	4	83*	-11	·	8	-2
SMILES	Gli-Sufu block	Shn3 3UTR inh	CSC inhib	PAX8 reporter	Mdm2 MdmX PPI	Beta cell apopt
O=C(Nc1ccc(Cl)cc1)Nc1nc(-c2ccccc2O)cs1	-4	·	28	17	27	109*
NC(=O)c1[nH]cnc1N=NN(CCO)Cc1ccccc1	·	10	·	74*	·	·
C[C@@H]1CCCCO[C@H](CN(C)C(=O)Nc2ccc(C(F)(F)F)cc2)[C@@H](C)CN([C@@H](C)CO)C(=O)c2cc(NC(=O)Nc3ccccc3)ccc2O1	·	·	·	93*	·	·
O=C(Nc1ccccc1F)N1CCCCN2[C@H](CO)[C@@H](c3ccc(C#Cc4ccccc4)cc3)[C@H]2C1	·	·	·	66*	·	·
C[C@@H]1CCCCO[C@H](CN(C)C(=O)c2ccccc2)[C@@H](C)CN([C@@H](C)CO)C(=O)c2cc(NC(=O)NC3CCCCC3)ccc2O1	·	·	·	-31	·	·
C[C@@H]1CN([C@@H](C)CO)C(=O)c2cc(NC(=O)Nc3ccc(C(F)(F)F)cc3)ccc2O[C@@H](C)CCCCO[C@@H]1CN(C)Cc1ccccc1	·	·	·	79*	·	·
CC1Sc2ccc(S(=O)(=O)N3CCC(C(=O)Nc4cccc(Cl)c4)CC3)cc2NC1=O (stereo not drawn)	37	90*	16	29	42	42
